Outcome data for 77 molecules are collected here from PubChem BioAssay.

Results with a measured potency or affinity are listed apart. Activity calls are given as the source filed them. The rule behind the calls is not given here.

A short description of experiment [1]: A549 cell cytotoxicity, dose response, cytotoxicity control, plate reader, cherry-pick, antagonist series (AID 743412).
Experiment [2] can be described thus: toxicity toward HepG2 liver cells – cell-based, plate reader, cherry-pick, antagonist series, cytotoxicity control, dose response (AID 743416).
Experiment [3] addresses Melanocortin receptor 4 (Homo sapiens) (UniProt P32245). Put plainly: blockade of melanocortin 4 receptor signaling – cell-based, plate reader, cherry pick, counter-screen for LGR2 antagonist project, dose response (AID 743444).

As for `O=C(Nc1ccc(N2CCN(C(=O)c3ccc(Cl)cc3)CC2)cc1)c1cc2ccccc2o1`, the molecule was classed as inactive in experiment [1] and in experiment [2].

Turning to `O=C(O)c1ccc(-c2noc(-c3ccccc3Cl)n2)cc1`, the outcome in experiment [1] and in experiment [2] was inactive.

Regarding `COc1ccc(-c2nc(-c3cccs3)no2)cc1`, the molecule was called inactive in experiment [1] and in experiment [2].

As for `Cc1cc(C(=O)Nc2ccc(N3CCCCC3)cc2)no1`, the outcome in experiment [1] and in experiment [2] was inactive.

`Clc1ccc(OCc2nc(-c3ccccn3)no2)c(Br)c1`: the call in experiment [1] and in experiment [2] was inactive.

For the molecule `CCCCN(CCCNC(=O)c1ccc2c(c1)NC(=O)CN2C)c1ccccc1`, the call in experiment [1] and in experiment [2] was inactive.

As to `CN(C)c1ccc(-c2nc3cc(N)ccc3o2)cc1`, the molecule was called inactive in experiment [1] and in experiment [2].

`Cc1ccnc(NC(=O)c2cccc(S(=O)(=O)N3CCN(c4ccccc4)CC3)c2)c1`: the call in experiment [1] and in experiment [2] was inactive.

For `C[C@H](CO)N1C[C@H](C)[C@H](CN(C)C(=O)Nc2ccc(F)cc2)OCCCC[C@H](C)Oc2ccc(NC(=O)C3CCCCC3)cc2C1=O`, the molecule was classed as inactive in experiment [1] and in experiment [2].

`COc1cc(NC(=O)c2cccs2)c(C(=O)OCC(=O)c2cc(C)n(-c3ccccc3)c2C)cc1OC`: the result in experiment [1] and in experiment [2] was inactive.

`O=C(Nc1nc2c(s1)CCCC2)C1COc2ccccc2O1` (stereo not given): the molecule was called inactive in experiment [1] and in experiment [2].

For `Cc1cc(C(=O)COC(=O)C2CC2)c(C)n1-c1ccc(F)cc1`, the molecule was classed as inactive in experiment [1] and in experiment [2].

For the molecule `CCN(CC)S(=O)(=O)c1cc(C(=O)OCC(=O)Nc2ccc(-c3nc4ccc(C)cc4s3)cc2)ccc1F`, the molecule was classed as inactive in experiment [1] and in experiment [2].

Turning to `COc1cccc(-c2cc(C(=O)N3CCCCCC3)no2)c1`, the molecule was classed as inactive in experiment [1] and in experiment [2].

On to `COCCn1c(C)c(C)c2c(NCCc3ccccc3)ncnc21`, for which the molecule was classed as inactive in experiment [1] and in experiment [2].

Turning to `COCCn1c(C)cc(C(=O)CSc2nnnn2C2CCCC2)c1C`, the call in experiment [1] and in experiment [2] was inactive.

`Cc1ccc2nc(-c3ccc(NC(=O)C(C)Sc4nncs4)cc3)sc2c1` (stereo not given): the call in experiment [1] and in experiment [2] was inactive.

Consider `O=C(O)c1ccc(N/N=C/c2ccc(OC(=O)c3cccc(Cl)c3)cc2)cc1`, for which the molecule was called inactive in experiment [1] and in experiment [2].

Consider `O=C(O)c1c2c(nc3ccccc13)/C(=C/c1ccc(O)cc1)CC2`, for which the molecule was called inactive in experiment [1] and in experiment [2].

For the molecule `Cc1cccc(-n2ncc3c(N(C)C4CCCCC4)ncnc32)c1`, the call in experiment [1] and in experiment [2] was inactive.

Turning to `CCS(=O)(=O)N1Cc2ccccc2CC1C(=O)Nc1nc2ccccc2s1` (stereo not given), the molecule was called inactive in experiment [1] and in experiment [2].

Regarding `COc1ccc(-c2cc(C(=O)N3CCOCC3)no2)cc1`, the result in experiment [1] and in experiment [2] was inactive.

Regarding `CCCC(=O)N1CCCC(c2cc(C(=O)Nc3ccccc3)no2)C1` (stereo not given), the molecule was classed as inactive in experiment [1] and in experiment [2].

On to `O=C(O)c1ccc(Nc2nc3c(s2)CCCC3)cc1`, for which the result in experiment [1] and in experiment [2] was inactive.

Turning to `Cc1ccc(-c2cc(C(=O)N3CCOCC3)no2)cc1`, the molecule was called inactive in experiment [1] and in experiment [2].

With `C[C@H](CO)N1C[C@H](C)[C@H](CN(C)C(=O)Nc2cccc3ccccc23)OCCCC[C@H](C)Oc2ccc(NC(=O)NC3CCCCC3)cc2C1=O`, the result in experiment [1] and in experiment [2] was inactive.

As to `O=C(CN1C(=O)c2ccccc2S1(=O)=O)c1ccccc1F`, the outcome in experiment [1] and in experiment [2] was inactive.

As to `Cc1c(C)c2ccc(OCC(=O)Nc3nccs3)cc2oc1=O`, the molecule was classed as inactive in experiment [1] and in experiment [2].

For `CCOC(=O)c1cn2nc(N3CCCCC3)ccc2n1`, the molecule was called inactive in experiment [1] and in experiment [2].

For `C=CCNC(=O)c1c(Cl)nc(C)c([N+](=O)[O-])c1C`, the molecule was classed as inactive in experiment [1] and in experiment [2].

Consider `O=C(O)c1cccc(Nc2ccnc(Nc3cccc(C(=O)O)c3)n2)c1`, for which the call in experiment [1] and in experiment [2] was inactive.

Take `COc1ccc(OCC(=O)Nc2nccs2)cc1`: the molecule was called inactive in experiment [1] and in experiment [2].

For `O=C(Nc1cccc(O)c1)c1cc(-c2ccc3c(c2)OCO3)on1`, the result in experiment [1] and in experiment [2] was inactive.

In the case of `CC(C)(C)n1ncc2c(=O)n(CC(=O)OCc3ccccc3)cnc21`, the molecule was classed as inactive in experiment [1] and in experiment [2].

For `Cc1cc(C(=O)CN2C(=O)c3ccccc3S2(=O)=O)c(C)n1C(C)C`, the result in experiment [1] and in experiment [2] was inactive.

Consider `C[C@@H]1CN([C@@H](C)CO)C(=O)c2cc(NS(=O)(=O)c3ccc(F)cc3)ccc2O[C@H]1CN(C)Cc1ccc(-c2ccccc2)cc1`, for which the molecule was called inactive in experiment [1] and in experiment [2].

Regarding `c1ccc(-n2cnnc2SCc2cn3cccnc3n2)cc1`, the molecule was classed as inactive in experiment [1] and in experiment [2].

For `CC(C)Oc1ccc(CNC(=O)CC(c2ccccc2)c2cc(Cl)ccc2O)cc1` (stereo not given), the result in experiment [1] and in experiment [2] was inactive.

Take `Clc1ccccc1/C=C/c1nc(-c2ccccn2)no1`: the outcome in experiment [1] and in experiment [2] was inactive.

For `Cc1ccc(-c2nc(-c3ccccn3)no2)cc1[N+](=O)[O-]`, the result in experiment [1] and in experiment [2] was inactive.

`Cc1c(NC(=O)c2cccc(NC(=O)COc3ccccc3C#N)c2)c(=O)n(-c2ccccc2)n1C`: the molecule was classed as inactive in experiment [1] and in experiment [2].

Regarding `O=C(CN1C(=O)c2ccccc2S1(=O)=O)c1ccc(F)c(F)c1`, the outcome in experiment [1] and in experiment [2] was inactive.

Consider `c1ccc(-n2ncc3c(N4CCCCC4)ncnc32)cc1`, for which the molecule was called inactive in experiment [1] and in experiment [2].

`O=C(CN1C(=O)c2ccccc2S1(=O)=O)c1ccc2c(c1)OCCCO2`: the result in experiment [1] and in experiment [2] was inactive.

For `CN(C)c1ccc(C2NC(=O)c3ccccc3N2)cc1` (stereo not given), the molecule was classed as inactive in experiment [1] and in experiment [2].

For the molecule `O=C(COc1ccc2ccccc2c1)Nc1nccs1`, the molecule was called inactive in experiment [1] and in experiment [2].

Take `CCOc1ccc(C(=O)Nc2cccc(C(=O)O)c2C)cc1Cl`: the molecule was called inactive in experiment [1] and in experiment [2].

Regarding `CCc1nc(Sc2nnnn2-c2ccccc2)c2c3c(sc2n1)CCCC3`, the molecule was called inactive in experiment [1] and in experiment [2].

Consider `Cc1cnc(NC(=O)c2ccc(OCC3CCCO3)cc2)s1` (stereo not given), for which the molecule was classed as inactive in experiment [1] and in experiment [2].

For `OC1CCC(Nc2ccn3nc(-c4cccc(OCc5ccccc5)c4)cc3n2)CC1` (stereo not given), the result in experiment [1] and in experiment [2] was inactive.

Take `COc1ccc(-c2cc(C(=O)N3CCCC3)no2)cc1`: the molecule was classed as inactive in experiment [1] and in experiment [2].

As for `Cc1ccc2nc(-c3ccc(NC(=O)COC(=O)c4ccco4)cc3)sc2c1`, the molecule was called inactive in experiment [1] and in experiment [2].

Regarding `COc1ccc(/C=C/C(=O)Nc2ccccc2C(=O)O)cc1OC`, the result in experiment [1] and in experiment [2] was inactive.

For `Cc1ccc2nc(NC(=O)CCCC(=O)O)sc2c1`, the result in experiment [1] and in experiment [2] was inactive.

As for `CCOC(=O)c1cn2nc(N3CCCC3)ccc2n1`, the call in experiment [1] and in experiment [2] was inactive.

`CSc1ccc(NC(=O)Nc2cc(C)ccn2)cc1`: the outcome in experiment [1] and in experiment [2] was inactive.

Consider `O=C1OCCC1Sc1nnc(-c2ccc(Cl)cc2Cl)o1` (stereo not given), for which the molecule was called inactive in experiment [1] and in experiment [2].

Regarding `Cc1nc2c(OCCC3CCCCC3)cccn2c1N(C)C(=O)CCC1CCCC1`, the molecule was called inactive in experiment [1] and in experiment [2].

Consider `Clc1ccc(-n2ncc3c(N4CCCC4)ncnc32)cc1`, for which the call in experiment [1] and in experiment [2] was inactive.

With `Cc1ccc(NC(=O)c2cnn(-c3ccccc3)c2C)cc1C`, the outcome in experiment [1] and in experiment [2] was inactive.

In the case of `Cc1ccccc1C(=O)Nc1nnc(-c2ccco2)s1`, the molecule was classed as inactive in experiment [1] and in experiment [2].

With `COc1ccc(-c2noc(CCC(=O)N3CCN(c4ccc(Cl)cc4)CC3)n2)cc1`, the molecule was classed as inactive in experiment [1], in experiment [2] and in experiment [3].

In the case of `CCc1nnc(NC(=O)CSc2nnc3ncccn23)s1`, the molecule was classed as inactive in experiment [1], in experiment [2] and in experiment [3].

As for `O=C(CN1CCOc2ccccc21)NCc1ccc(F)cc1`, the outcome in experiment [1] and in experiment [2] was inactive.

`Cc1ccc(NC(=O)c2ncn(CC(=O)NCc3ccc4[nH]ccc4c3)n2)cc1C`: the molecule was called inactive in experiment [1], in experiment [2] and in experiment [3].

With `Cc1cc(C(=O)CSc2nnc(N)s2)c(C)n1Cc1cccs1`, the call in experiment [1] and in experiment [2] was inactive.

For the molecule `O=C(C[C@H]1CC[C@H](NS(=O)(=O)c2cccc(F)c2)[C@@H](CO)O1)N1CCCCC1`, the outcome in experiment [1], in experiment [2] and in experiment [3] was inactive.

As for `Cc1ccnc(N2C(=O)c3ccccc3C2Nc2ccc3c(c2)OCCO3)c1` (stereo not given), the call in experiment [1], in experiment [2] and in experiment [3] was inactive.

Turning to `C[C@H](CO)N1C[C@H](C)[C@@H](CN(C)CC2CCOCC2)Oc2ncc(Br)cc2C1=O`, the result in experiment [1], in experiment [2] and in experiment [3] was inactive.

As to `Nc1c(C(=O)Nc2cccc(C(=O)O)c2)sc2nc3c(cc12)CCCC3`, the molecule was classed as inactive in experiment [1] and in experiment [2].

`C=CCn1c(SCC(=O)Nc2ncc(Cc3ccc(C)c(Cl)c3)s2)nnc1-c1ccncc1`: the molecule was classed as inactive in experiment [1], in experiment [2] and in experiment [3].

For `CCCCC(=O)N(C)c1c(C)nc2ccc(C(=O)N3CCCCC3)cn12`, the molecule was called inactive in experiment [1], in experiment [2] and in experiment [3].

Regarding `C[C@@H]1CN([C@@H](C)CO)C(=O)c2cccc(NC(=O)Nc3ccc(C(F)(F)F)cc3)c2O[C@H]1CN(C)C(=O)Nc1cccc2ccccc12`, the outcome in experiment [1], in experiment [2] and in experiment [3] was inactive.

`CC(=O)c1c(C)[nH]c(C(=O)CN2C(=O)NC(C)(c3ccc(C)cc3)C2=O)c1C` (stereo not given): the molecule was called inactive in experiment [1], in experiment [2] and in experiment [3].

`O=C(Nc1cccc(C(=O)O)c1)Nc1ccccc1Cl`: the result in experiment [1] and in experiment [2] was inactive.

For `COc1ccc(-n2sc3ccc(F)cc3c2=O)cc1`, the call in experiment [1] and in experiment [2] was inactive.

Consider `C[C@@H]1CN([C@H](C)CO)C(=O)c2cc(C#CCN(C)C)cnc2O[C@@H]1CN(C)C(=O)CN1CCOCC1`, for which the molecule was called inactive in experiment [1], in experiment [2] and in experiment [3].
